Source: PubChem BioAssay
D1 PAM: Potentiators of Human D1 Dopamine Receptor: qHTS; potentiation, % at 10 µM; 0.036% of 360,000 active; D(1A) dopamine receptor (Homo sapiens), P21728; HEK293 TREx D1 cells, calcium flux, dopamine EC20 potentiation; AID 504651, 2011; in the data active = potentiation above about 30%; note: 0% is about no effect
D1 ag: Allosteric Agonists of the Human D1 Dopamine Receptor: qHTS | activation, % at 2 µM | HEK293 T-REx D1 cells, calcium flux, agonist mode | 1% of 360,000 active | D(1A) dopamine receptor (Homo sapiens), P21728; in the data active = activation above about 30%; note: 0% is about no effect
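Inducible HEK293 T-REx D1 cells, force-coupled to calcium signalling, were plated at 4000 cells/well with tetracycline and held overnight at 30 C. After no-wash calcium dye loading, compound-evoked calcium rise over 180 s flagged agonists.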
D3 antag: qHTS of D3 Dopamine Receptor Antagonist: qHTS; D3R cells, DiscoveRx beta-arrestin luminescence, antagonist mode; stronger effect = lower value; max response, negative = inhibition, %; 2.5% of 360,000 active; D(3) dopamine receptor (Homo sapiens), P35462; in the data active = max response below about -50%; inconclusive = no clear call, values can overlap the other calls; note: % is set by controls: 0 for no effect and ±100 for the full control effect
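Cells expressing the human receptor were seeded at 1500 cells/well, incubated overnight at 37 degrees C in 5% CO2, then exposed to library compounds with dopamine controls for 90 minutes at 37 degrees C before luminescent detection.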
ERG-DNA inh: qHTS for Small Molecule Inhibitors of the ERG Ets/DNA interaction | fluorescence polarization, His-ERG Ets domain / labelled DNA | Potency, µM (series often up to 76.9 µM), for the others: at the highest dose FP activity, negative = inhibition, hits mostly inhibitors | Transcriptional regulator ERG (Homo sapiens), P11308 | 0.028% of 370,000 active; active = well fitted inhibition curve with a large enough effect in the polarisation, with a control signal flat; inconclusive = small, poorly fitted or top-dose-only effect, or effect the other way, or a change in a side signal; inactive = no such curve, though single readings can be large or run the other way; the % refers to the polarisation;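 note: polarization taken with two DNA probes labelled with fluorescein and Texas red; potency is the fitted concentration of half-maximal effect; % of control where 0% means no effect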
Target sequence (P11308 whole entry, looked up, the tested form may be a part): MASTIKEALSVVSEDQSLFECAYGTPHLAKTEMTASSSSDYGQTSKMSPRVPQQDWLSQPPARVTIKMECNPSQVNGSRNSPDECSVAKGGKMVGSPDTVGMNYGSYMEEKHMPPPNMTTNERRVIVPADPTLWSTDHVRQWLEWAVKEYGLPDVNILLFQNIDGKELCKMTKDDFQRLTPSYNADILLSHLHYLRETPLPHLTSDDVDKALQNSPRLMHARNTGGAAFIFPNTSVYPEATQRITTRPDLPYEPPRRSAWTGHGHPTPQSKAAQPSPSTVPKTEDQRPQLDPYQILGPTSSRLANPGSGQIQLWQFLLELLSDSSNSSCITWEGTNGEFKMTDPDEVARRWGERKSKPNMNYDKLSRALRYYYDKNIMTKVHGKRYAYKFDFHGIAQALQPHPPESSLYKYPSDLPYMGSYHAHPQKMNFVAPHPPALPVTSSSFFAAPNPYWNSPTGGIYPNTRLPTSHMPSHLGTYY
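His-tagged ERG Ets domain (1 uM in the protein solution; 300mM KCl, 50mM Tris-HCl, 1mM EDTA, 1mM DTT, pH 7.5) received compound, then a probe mix of 5 nM fluorescein-DNA and 100nM Texas-615-DNA. Fluorescence polarization was read for both dyes.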
D3 ag: qHTS of D3 Dopamine Receptor Agonist: qHTS; D(3) dopamine receptor (Homo sapiens), P35462; D3R DiscoveRx beta-arrestin cells, luminescence, 90 min; max activation, %; 0.58% of 410,000 active; AID 652048, 2013; in the data active = max activation above about 30%; note: 0% is about no effect
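Agonist mode: compounds and dopamine controls were applied to plated cells for 90 min at 37 degrees C after an overnight attachment at 1500 cells/well. Luminescent read-out followed 30 - 60 minutes at room temperature with DiscoveRx detection reagent.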
D1 antag: Antagonist of Human D 1 Dopamine Receptor: qHTS; D(1A) dopamine receptor (Homo sapiens), P21728; HEK293 TREx D1 cells, calcium flux, dopamine EC80; stronger effect = lower value; activity change, negative = inhibition, % at 10 µM; 3.2% of 360,000 active; AID 504652, 2011; in the data active = activity change below about -30%; note: % is set by controls: 0 for no effect and ±100 for the full control effect
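Allosteric or orthosteric antagonism assessed as attenuation of the calcium response to EC80 dopamine, added 180 s after compound, in induced HEK293 Trex D1 cells loaded with no-wash calcium dye.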
Active calls of the source: *; ? = inconclusive; . = not tested or not shown; ! = not confirmed by another sample. In the library only some 6.1% were active in any assay of this set; here they are far more common.

SMILES	D1 PAM	D1 ag	D3 antag	ERG-DNA inh	D3 ag	D1 antag
O=C(CN1CCC(NC(=O)c2ccccc2F)CC1)NCc1ccc(F)cc1	-1	0	12	2%	-1	.
CC(=O)c1cccc(-c2ccc3c(=O)[nH]c(Nc4ccccc4)cc3c2)c1	.	.	0	22%	31*	.
COc1cccc(C(=O)C2CCCN(Cc3cccn3-c3ccccn3)C2)c1 (stereo not drawn)	-6	26	-21	?	-8	-32*
CN(CCC#N)c1ccc(/C=C(\C#N)c2ccccn2)cc1	-5	4	-1	-3%	1	-19
CC(C)(C)c1ccc(C2SCC(=O)N2c2cccc(C(=O)O)c2)cc1 (stereo not drawn)	-7	3	4	1%	1	-33*
Cc1c(C)n(Cc2ccccc2)c2ccc(C(=O)N3CCN(c4ccc(F)cc4)CC3)cc12	2	1	.	-1%	4	-74*
COc1ccc(-c2noc(CCC(=O)NCc3ccco3)n2)cc1	-6	0	171	-4%	-6	-37*
Cc1ccc(S(=O)(=O)C2(C(=O)Nc3cccc(F)c3)CC2)cc1	-7	-1	-17	-1%	-3	25
OC(COc1ccccc1F)CN1CCC(Cc2ccccc2)CC1 (stereo not drawn)	-18	16	-81*	-4%	-25	-42*
C[C@H](CO)N1C[C@H](C)[C@H](CN(C)C(=O)NC2CCCCC2)Oc2ncc(Br)cc2C1=O	.	.	14	.	8	.
Cn1nc(C(F)(F)F)c(-c2cccc(C(F)(F)F)c2)c1NC(=O)Nc1ccc(F)cc1	-2	17	0	-10%	-6	-31*
CCc1ccccc1NC(=O)Cn1cc2c(n1)CCC(C)C2 (stereo not drawn)	0	-2	.	0%	0	3
O=C(NCCCN1CCN(c2cccc(Cl)c2)CC1)C1CCC(=O)N1Cc1ccccc1Cl (stereo not drawn)	-10	11	?	1%	-4	-38*
COc1ccc(-c2nc(CSc3nnc(C)n4c3cc3oc(C)cc34)c(C)o2)cc1OC	-3	0	.	1%	10	-10
CCOc1cc(C=O)ccc1OCCSc1ccc(Cl)cc1	-1	4	1	-8%	12	-37*
CC(C)(C)c1ccc(C(=O)NCC(c2cccnc2)N2CCc3ccccc3C2)cc1 (stereo not drawn)	1	3	.	12%	-9	7
COC(=O)C(NC(=O)C(NC(=O)c1ccccc1)C(C)C)C(C)C (stereo not drawn)	-1	0	-13	-4%	-2	3
Cc1ccc2c(c1)nnn2C1CCN(CC(=O)Nc2ccc(F)cc2)CC1	-11	0	?	-16%	-34	1
Cc1ccc(-n2c(=O)c3c(cnn3C)n(Cc3ccc(Cl)cc3)c2=O)cc1	0	7	.	-3%	5	7
CC(/C=N/NC(=O)c1cc(-c2ccc(C)s2)[nH]n1)=C\c1ccccc1	-6	1	-22	3%	14	7
O=C(NC1CCN(Cc2ccccc2)CC1)c1cccc(Br)c1	-13	5	-85*	-28%	-44	0
CC(C)Cn1c2c(c(=O)[nH]c1=O)C(C(F)(F)F)(C(F)(F)F)N=C(CCC1CCCCC1)N2	8	31*	3	-8%	13	0
O=C(c1cc(-c2ccccc2)on1)N1CCN(c2ccccc2)CC1	0	5	9	-5%	2	-26
O=C(c1ccc(Cl)c(S(=O)(=O)N2CCc3ccccc32)c1)N1CCN(c2ccccc2O)CC1	.	.	27	-4%	-3	.
COc1ccc(C(=O)NC(=S)Nc2cc3oc4ccccc4c3cc2OC)cc1	-7	3	35	17%	31*	-78*
SMILES	D1 PAM	D1 ag	D3 antag	ERG-DNA inh	D3 ag	D1 antag
CN(C(=S)Nc1ccccc1F)C1(c2ccccc2Cl)CCCCC1=O (stereo not drawn)	0	-1	7	-6%	30*	9
CS(=O)(=O)c1ccc(N)cc1	-2	3	-21	-15%	-1	-1
COc1ccccc1Cc1c(-c2ccco2)nc2cc(C)c(Br)c(C)n12	.	.	-107*	.	-16	.
O=C(N1CCN(c2ccc(F)cc2)CC1)C1(c2cccs2)CCOCC1	-5	1	-7	.	-1	13
S=C(c1ccc(Br)cc1)N1CCN(Cc2ccccc2)CC1	-1	1	-78*	10%	-44	-7
CC(/C=N/NC(=O)c1cc(C(C)(C)C)[nH]n1)=C\c1ccccc1	2	0	-54*	6%	-3	8
COc1ccc(CCNC(=O)C(=O)NCC2OCCN2S(=O)(=O)c2ccc3c(c2)OCCO3)cc1OC (stereo not drawn)	-24	-1	24	1%	8	-75*
CC(=O)N1CCC(O)(c2cccc(C(F)(F)F)c2)CC1	6	1	5	.	-8	-3
CCN(CC)c1ccc2cc(/C(N)=N/NC(=O)c3cccs3)c(=O)oc2c1	3	30*	.	.	.	-11
COc1ccc(C(=O)NC(=O)COC(=O)CCS(=O)(=O)c2ccc(C)cc2)cc1	1	4	-4	-10%	-5	1
O=C(Nc1ccc(SC(F)F)cc1)C12CCC(CC1)C2	-4	4	-18	-8%	-14	1
CCc1c(C)nc2cc(-c3cc(OC)cc(OC)c3)nn2c1N1CCCC1	1	12	10	.	31*	-6
CCOc1ccc(-c2cc(CCCC(=O)NCCc3ccc(OCC)c(OCC)c3)no2)cc1	-4	9	.	0%	8	-33*
CC1CCN(S(=O)(=O)c2ccc3c(c2)C(Cl)(Cl)C(=O)N3)CC1	.	.	-70*	.	-6	.
O=C(Cn1cnc2ccccc2c1=O)c1ccc2c(c1)OCCO2	2	2	-3	8%	3	-11
O=C(NC1CCN(Cc2ccccc2)CC1)c1c(Cl)cccc1Cl	-1	4	-10	31%	-9	6
COc1cccc(CN2CCNC(=O)C2CC(=O)NCCn2ccc3ccccc32)c1OC (stereo not drawn)	-7	1	18	8%	2	-85*
